# Shown are actives, neighbours in structure and some others; about 6.9% of the full set was active somewhere.
# Vif-A3F inh: Vif-A3F binding inhibition. 390,000 tested, 0.2% active. HeLa A3F-eYFP + Vif (tagged APOBEC3F with the HIV-1 protein that degrades it), YFP fluorescence increase. Potency, µM (doses to about 46.1 µM); note: nearly all actives have a fitted effect of over 65% in size
#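 HeLa cells stably expressing Vif plus C-terminally eYFP-tagged A3F were seeded, incubated overnight at 37 deg C, dosed with compound, incubated overnight again at 37 deg C. Yellow fluorescence (Ex 488/Em 500-530) reported blocked Vif-mediated A3F-eYFP degradation.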
# SW480 rerep: DNA re-replication induction in SW480 cells; SW480 DNA re-replication, Hoechst DNA content imaging, 48 h; 340,000 tested, 1.8% active; AID 624297; Potency, µM (highest dose often 46.1 µM), actives largely listed as activators; note: nearly all actives have a fitted effect of over 55% in size
#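 Per well, 250 cells were exposed to pinned compound for 48 hr. Nuclear DNA was visualised with Hoechst (40 min, 37 C) and total object intensity recorded by fluorescence scanning.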
# Vif-A3G inh: Vif-A3G binding inhibition; 410,000 tested, 0.076% active; Potency, µM (titrated, usually from 46.1 µM), usual class: inhibitors; HeLa A3G-eYFP + Vif (tagged APOBEC3G with the HIV-1 protein that degrades it), YFP fluorescence, overnight; Q9HC16; note: nearly all actives have a fitted effect of over 60% in size
# Target sequence (Q9HC16 whole entry, looked up): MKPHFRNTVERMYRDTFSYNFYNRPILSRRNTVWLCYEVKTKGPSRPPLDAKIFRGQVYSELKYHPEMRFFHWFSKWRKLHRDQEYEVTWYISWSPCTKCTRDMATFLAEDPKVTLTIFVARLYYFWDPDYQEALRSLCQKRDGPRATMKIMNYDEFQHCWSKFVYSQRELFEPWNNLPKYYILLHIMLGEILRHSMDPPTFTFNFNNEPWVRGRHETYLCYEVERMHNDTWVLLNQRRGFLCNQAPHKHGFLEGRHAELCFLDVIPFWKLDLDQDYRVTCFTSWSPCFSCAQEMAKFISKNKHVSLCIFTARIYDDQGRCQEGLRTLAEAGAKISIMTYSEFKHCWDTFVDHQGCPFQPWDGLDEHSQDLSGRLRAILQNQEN
#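 Read-out is eYFP fluorescence (Ex 488/Em 500-530) from Vif-expressing HeLa A3G-eYFP cells; more signal means A3G escaped Vif-mediated degradation. Cells plated overnight, compound pinned in, incubated overnight at 37 deg C.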
# Giardia kill: Giardia lamblia killing; Giardia lamblia trophozoite viability; activity change, % at 7.66 µM, hits read low; 340,000 tested, 0.15% active; AID 540267; in the data active = activity change below about -80%; inconclusive = between about -30% and that limit;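 note: parasites exposed to compound for two days anaerobically before the ATP read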
#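 Trophozoite viability was measured as ATP-dependent luminescence, read 15-30 min after reagent addition. Before that, parasites at 100 cells/well were exposed to compounds for 48 h, anaerobically, at 37 deg C.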
# MCF10A rerep: induces DNA re-replication in MCF 10a normal breast cells; 350,000 tested, 2.9% active; MCF 10A DNA re-replication, Hoechst nuclear intensity, 48 h; Potency, µM (top dose mostly 46.1 µM), most hits filed as activators; note: nearly all actives have a fitted effect of over 50% in size
# IL-1B inflam inh: blocks inflammasome-driven IL-1 beta release | THP-1 LPS/ATP IL-1B secretion, AlphaLISA, 16 h; active compounds read low | activity change, % at 57.5 µM | 360,000 tested, 4.7% active | AID 743279; in the data active = activity change below about -50%; inconclusive = mostly about -30% to -49%
#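 THP-1 cells pretreated 1 hr with compounds (up to 57.5 uM final), then stimulated with LPS (250 ng/mL final) plus ATP (1.25 mM final); secreted IL-1B measured by AlphaLISA after 16 hr, decreased signal indicating inhibition.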
# A number is an active result; – = inactive; ? = inconclusive; · = not tested or not shown. Unless noted, calls come from the whole dose curve; as a rule, active = well fitted curve in the direction sought with a large enough effect; inconclusive = small, poorly fitted or top-dose-only effect, or another doubt; inactive = no such curve, though single readings can be large; an effect the other way counts as inactive or inconclusive.
SMILES,Vif-A3F inh,SW480 rerep,Vif-A3G inh,Giardia kill,MCF10A rerep,IL-1B inflam inh
CN(C)c1ccc(CN(CC2CCCO2)C(=O)COc2ccc(Cl)cc2)cc1 (centres undefined),–,·,–,·,·,·
NCC(=O)NCC(=O)OCc1ccccc1,–,–,–,–,1µM,–
COc1ccc(-c2noc(CSc3nnc(Cc4ccccc4)n3-c3cccc(C)c3)n2)cc1OC,–,–,–,–,–,-64
CC(C)c1ccc(/C=C/C(=O)NC(=S)Nc2ccc(CN3CCOCC3)cc2)cc1,?,–,–,–,23.1µM,-65.4
CCOc1cc(CNCCc2ccc(S(N)(=O)=O)cc2)ccc1OCc1ccc(Cl)cc1,–,?,–,–,?,-109
CN1CCN(C(=O)CCN2C(=O)/C(=C\c3ccccc3F)SC2=S)CC1,–,?,–,–,23µM,-51
COc1cc2c(cc1OC)C(c1ccc(-c3ccccc3Cl)o1)=NCC2,–,?,–,–,?,-92
CN(C)c1ccc(/C=N/n2c(C3CCCCC3)n[nH]c2=S)cc1,–,–,–,–,?,-62
Cc1ccc(CS(=O)(=O)c2ccc(C(=O)N3CCCCC3)cc2[N+](=O)[O-])cc1,–,–,–,–,–,–
COc1ccc(C(=O)/C=C/c2cn(CC(O)CN3CCOCC3)c3ccccc23)cc1 (centres undefined),–,15µM,–,–,15µM,-93
O=c1c2ccccc2n(Cc2c(F)cccc2Cl)c(=O)n1CCc1ccccc1,–,·,–,·,·,·
Cc1cccn2cc(COc3ccc(-c4ccccc4)cc3)nc12,?,–,–,–,16.4µM,–
CC(C)(C)c1ccc(C(=O)Nc2cccnc2)cc1,–,–,–,–,–,–
Cc1ccc(S(=O)(=O)N2CCC(C(=O)NCC3CC3)CC2)cc1,–,–,–,–,–,–
COc1cccc(CNC(=O)c2sc3nc4n(c(=O)c3c2C)CCC4)c1,–,·,–,·,·,·
COc1ccc(F)cc1C(=O)C1CCCN(Cc2cn(C)c3ccccc23)C1 (centres undefined),–,15µM,–,–,9.2µM,-78
CC1CCCCN1c1nc(-c2ccncc2)nc2ccccc12 (centres undefined),–,?,–,–,?,–
O=C(O)CCC(=O)N1CCN(c2nc(-c3ccccc3)c3ccccc3n2)CC1,–,–,–,–,21µM,–
O=C(Cn1ncn2c(cc3cc(F)ccc32)c1=O)NC1CCCCC1,–,·,–,·,·,·
CCCCC(=O)Nc1nnc(S(=O)(=O)N(C)Cc2ccc(Cl)cc2)s1,–,·,–,·,·,·
O=C1c2ccccc2-c2n[nH]c(=O)c3ccc(N4CCCCC4)c1c23,–,?,–,–,–,-94
CCc1ccc(-n2c(SCC(=O)NC(C)CC)nc3n[nH]c(C)c3c2=N)cc1 (centres undefined),–,·,–,·,·,·
O=C1CC(c2nnc(Cc3ccc(F)cc3Cl)o2)CN1c1ccccc1 (centres undefined),–,·,–,·,·,·
OCCCN=c1cc(-c2ccccc2)oc2ccc(Cl)cc12,–,–,–,–,–,-102.3
Cc1cc(N2CCOCC2)nc2ccc(NC(=O)CCC(=O)N3CCN(c4ccccc4)CC3)cc12,–,–,–,–,–,–
SMILES,Vif-A3F inh,SW480 rerep,Vif-A3G inh,Giardia kill,MCF10A rerep,IL-1B inflam inh
CCOc1cccc(C2C(C(=O)c3ccc(C)o3)=C(O)C(=O)N2c2nnc(C)s2)c1 (centres undefined),–,–,–,–,–,–
CCCCc1c(-c2cccc(Br)c2)ncn1CCc1ccccc1OC,·,·,·,·,·,-72.0
Cc1ccc(-c2nnn(CC(=O)N(c3ccccc3)C(C(=O)NCC3CCCO3)c3ccc(Cl)cc3)n2)cc1 (centres undefined),–,–,–,–,18µM,?
COC(=O)CCn1c(C)cc(C(=O)COc2ccccc2C(N)=O)c1C,–,–,–,–,–,-99
Cc1cccc(/C=N/NC(=O)c2ccc(NC(=O)c3ccc(F)cc3)cc2)n1,–,–,–,–,21µM,–
CCc1ccc2nc(N(CCN(CC)CC)C(=O)c3cccs3)sc2c1,–,·,–,·,·,·
Cc1ccc(/C=C2\SC(=O)N(CCC(=O)N3CCN(C)CC3)C2=O)cc1,–,–,–,–,13µM,–
COc1nc(-c2ccccc2)ccc1-c1noc(-c2cccnc2)n1,–,–,–,–,–,–

# Bioassay records as filed in PubChem.
